# High-throughput results from PubChem.
# Hits are enriched below; roughly 19% of the tested compounds scored in any of these assays.
# KB-V1 cytotox: kills drug-selected multidrug resistant KB-V1 cells; Potency, µM (doses to about 46.1 µM), actives largely listed as cytotoxic; 400,000 tested, 3.4% active; KB-V1 MDR cells viability, CellTiter-Glo, 72 h; AID 1347076; note: nearly all actives have a fitted effect of over 60% in size
#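 qHTS viability screen in drug-selected KB-V1 MDR cells: 72 h compound treatment at 37 degrees C, ATP luminescence end point.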
# TDP1 cell CPT: DT40-hTDP1 cell growth loss with CPT; chicken DT40 Tdp1-/-;hTDP1 cells + 20 nM CPT, ATP luminescence, 48 h; Potency, µM (doses to about 46.2 µM), for the others: at the highest dose activity change, negative = growth inhibition, most hits filed as inhibitors; 420,000 tested, 12% active; note: nearly all actives have a fitted effect of over 55% in size
#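 Cell growth measured by CellTiter-Glo luminescence after a minimum 48 h, 37 C compound exposure with 20 nM CPT in Tdp1-knockout DT40 cells stably expressing hTDP1, seeded 400/well; qHTS titration format.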
# HT1080 IDH1KD tx: HT-1080 IDH1 knockdown cell toxicity (counter line). Potency, µM (doses to about 46.1 µM), for the others: at the highest dose activity, negative = toxicity, actives largely listed as cytotoxic. HT-1080 IDH1 knockdown viability, ATP luminescence, 48 h. 360,000 tested, 2% active. AID 686971;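 note: 0% = DMSO wells and -100% = cell-free medium wells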
#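 Cytotoxicity counter-line: IDH1KD HT-1080, 48 h, CellTiter-Glo. Curves classed by r2, magnitude and activity.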
# KB-3-1 cytotox: kills parental KB-3-1 adenocarcinoma cells | KB-3-1 viability, CellTiter-Glo ATP luminescence, 72 h | Potency, µM (series often up to 46.1 µM), hits mostly cytotoxic | 400,000 tested, 1.4% active; note: nearly all actives have a fitted effect of over 60% in size
#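 Parental KB-3-1 adenocarcinoma cells in phenol-red-free DMEM with 10% FBS were pin-treated with compounds at several concentrations, incubated 72 h at 37 °C, and viability read by CellTiter-Glo luminescence; concentration-effect curves were fitted after normalization.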
# HT1080-NT tox: kills 2HG-producing HT-1080-NT fibrosarcoma cells. HT-1080-NT fibrosarcoma viability, CellTiter-Glo ATP luminescence, 48 h. Potency, µM (series often up to 46.1 µM), without a hit: at the top dose activity, negative = less viability, hits mostly cytotoxic. 360,000 tested, 1.6% active. AID 686970;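 note: NT is the 2HG producing partner of a matched IDH1 knockdown line; 0% = DMSO-treated cells and -100% = media-only wells without cells; nearly all actives have a fitted effect of over 55% in size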
#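 Fibrosarcoma NT cells, 750 per well in 5% FBS RPMI, were exposed to compound for 48 hours. Viability: CellTiter-Glo luminescence.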
# DT40 TDP1 no CPT: qHTS for Inhibitors of human tyrosyl-DNA phosphodiesterase 1 (TDP1): qHTS in cells in absence of CPT | Potency, µM (top dose mostly 46.2 µM), inactives show at the highest dose activity change, negative = growth inhibition, actives largely listed as inhibitors | DT40 Tdp1-/- hTDP1 cells, no CPT, ATP luminescence, 48 h | 420,000 tested, 15% active | AID 686978, 2013; note: nearly all actives have a fitted effect of over 55% in size
#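 Compound effects on proliferation are scored in DT40 Tdp1-/-;hTDP1 cells in the absence of CPT. ATP levels (CellTiter-Glo luminescence) are recorded after a ≥48 hr, 37 °C incubation.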
# * hit, by the source's call; i = inactive; ? = inconclusive; . = not tested or not shown; ! = not active in a repeat. Calls come from the whole dose curve; as a rule, active = well fitted curve in the direction sought with a large enough effect; inconclusive = small, poorly fitted or top-dose-only effect, or another doubt; inactive = no such curve, though single readings can be large; an effect the other way counts as inactive or inconclusive. Unless noted, % is set by controls: 0 for no effect and ±100 for the full control effect; potency is the fitted concentration of half-maximal effect.
SMILES,KB-V1 cytotox,TDP1 cell CPT,HT1080 IDH1KD tx,KB-3-1 cytotox,HT1080-NT tox,DT40 TDP1 no CPT
O=C(CCN=C1NS(=O)(=O)c2ccccc21)NCc1ccccc1F,i,8%,6%,i,3%,0%
OC[C@@H]1CN(Cc2ccc(Cl)cc2)C[C@H](n2cnc3c(NCc4ccco4)ncnc32)O1,?,?,14%,i,9%,-27%
CC(=O)O[C@@H]1[C@@H](O)[C@@H](O)[C@H](Oc2c(-c3ccc(O)cc3)oc3c(CC=C(C)C)c(O)cc(O)c3c2=O)O[C@H]1C,i,?,?,i,?,?
CCCNC(=O)C1(C)CCCN(CC(=O)c2ccccc2OC)C1 (configuration not stated),i,2%,0%,i,18%,2%
CCOc1ccccc1NC(=O)Nc1ccc2nc(N3CCN(C)CC3)cc(C)c2c1,?,?,.,i,.,23µM*
N#CC1C(=N)Cc2ccccc2-c2ccccc21 (configuration not stated),15µM*,?,16µM*,?,12µM*,21µM*
Cc1cc(C(=O)Nc2ccccc2-c2nc(CNC(=O)c3ccccc3Cl)c(C)o2)c(C)o1,.,19%,.,.,.,-6%
COc1ccc(N2C(=O)NC3CC2(C)Oc2ccc(Cl)cc23)cc1OC (configuration not stated),?,23µM*,-1%,?,-3%,?
O=C(Nc1nc(-c2ccc(S(=O)(=O)N3CCCC3)cc2)cs1)C1COc2ccccc2O1 (configuration not stated),?,9.2µM*,2%,i,1%,7.3µM*
CCC[C@@H](CN1CCC[C@H]1CN1C(N)=NC[C@@H]1Cc1ccccc1)N1C[C@@H](Cc2ccccc2)N(CCc2ccc(Cl)c(Cl)c2)C1=N,i,?,3%,i,14%,?
CCCCC(=O)Nc1ccc(Br)cn1,i,5%,9%,i,2%,-2%
CC1CC2(C)Oc3ccccc3CC2C(C)C1CNCCCN(C)C (configuration not stated),18µM*,4.1µM*,6.5µM*,15µM*,5.8µM*,1.2µM*
CCOc1ccc(OCCOC(=O)C2CCN(S(=O)(=O)c3ccc(C)c(C)c3)CC2)cc1,i,-10%,-1%,i,-1%,-5%
Cc1ccc(C(=O)c2oc3ccccc3c2NC(=O)COc2ccccc2C)cc1,i,.,.,i,.,.
CCC(=O)N1CCc2cc(Br)cc(S(=O)(=O)N3CCCC(C(=O)Nc4cc(C)ccc4OC)C3)c21 (configuration not stated),i,-21%,.,i,.,?
Cc1c(C(=O)N(C)CCOc2ccccc2)oc2c(Cl)cccc12,21µM*,-19%,12%,i,3%,?
COc1ccc(CC(=O)Nc2nc(-c3cccnc3)cs2)cc1,i,?,2%,i,3%,26µM*
CCc1c(C)c2cc3c(c(C)c2oc1=O)OCN(CCc1ccc(OC)c(OC)c1)C3,?,?,.,i,.,?
COc1cccc(C(O)c2nc(/C=C/c3ccccc3)cs2)c1 (configuration not stated),i,?,-25%,i,13%,?
CN(C)CCCNc1ncnc2ccc(-c3ccc4c(c3)OCO4)cc12,i,.,.,i,.,.
CCNc1nc(NCC)nc(N/N=C/c2ccc([N+](=O)[O-])o2)n1,21µM*,16µM*,-11%,?,-7%,16µM*
c1ccc2c(c1)CCCN2,i,4%,.,i,.,6%
O=C(Nc1cccc(C(F)(F)F)c1)Oc1ccc(Cl)c2cccnc12,i,23µM*,15µM*,?,16µM*,18µM*
COc1ccc(/C=N/Nc2nonc2N)cc1,21µM*,-5%,5%,?,9%,-12%
COc1cccc(CN(C)C(=O)CNC(=O)c2ccc(-c3ccccc3)cc2)c1OC,?,?,4.6µM*,i,?,?
SMILES,KB-V1 cytotox,TDP1 cell CPT,HT1080 IDH1KD tx,KB-3-1 cytotox,HT1080-NT tox,DT40 TDP1 no CPT
C=CCNc1ncnc2c1cnn2-c1ccc(Cl)cc1,?,?,5%,i,?,?
CCCCN(CC)CCNC(=O)c1cc2c(-c3ccc(Cl)cc3)nn(C)c2s1,23µM*,?,21µM*,?,21µM*,?
COc1ccc(C(=O)CC2(O)C(=O)N(Cc3ccccc3Cl)c3ccccc32)cc1 (configuration not stated),18µM*,.,.,?,.,.
CC(C)(C)[C@@H]1COC(=O)[C@@H](Cc2ccc(F)cc2)C/C=C\C[C@H](CC(=O)N(CCO)Cc2ccccc2)C(=O)N1,i,23µM*,-10%,i,-9%,?
Cc1ccc(N/C(C(Cl)=C(Cl)Cl)=C(/Cl)[N+](=O)[O-])c(C)c1,i,23µM*,-5%,i,-5%,16µM*
CCOc1ccc(CCNC(=O)c2cn(CC)c3ccc(S(=O)(=O)N4CCCCCC4)cc3c2=O)cc1OCC,i,?,.,i,.,18µM*
CCNc1nc(NCC)n2c(SCC(=O)c3ccc(C(C)C)cc3)nnc2n1,?,23µM*,2%,i,-5%,26µM*
Cc1cc(C(=O)CN2C(=O)NC3(CCCCC3)C2=O)c(C)n1-c1ccc2c(c1)OCO2,i,?,-13%,i,-12%,21µM*
COC(=O)NC(=C(Cl)Cl)S(=O)(=O)c1ccccc1,18µM*,6.5µM*,-3%,16µM*,-2%,10µM*
CCCc1cc(NCCN(C)C)n2c(nc3ccccc32)c1C#N,i,-9%,5%,i,2%,?
O=C(CSc1nc2c(c(=O)[nH]1)CCC2)Nc1ccccc1C(F)(F)F,i,8%,.,i,.,-2%
Cc1cc(C(=O)CSc2nc(N)cc(N)n2)c(C)n1-c1cccc(C(F)(F)F)c1,i,23µM*,-1%,i,0%,?
O=C(c1ccccc1)C(I)(I)N1CCOCC1,i,-25%,.,?,.,?
Cc1cc(C)cc(NC(=O)C(c2ccccc2)N2CCN(CC(=O)NC3CC3)CC2)c1 (configuration not stated),16µM*,-18%,-3%,i,-7%,-30%
CC1=C(C(=O)OC(C)(C)C)C(c2cccs2)NC(=O)N1 (configuration not stated),?,?,-4%,i,-2%,?
Cc1ccc(C2(C)NC(=O)N(CC(=O)N3CCN(S(=O)(=O)c4cccs4)CC3)C2=O)cc1 (configuration not stated),i,-16%,8%,i,1%,-26%
